# Out of some 13,000 compounds screened, about 3,200 (25%) showed an effect of 50% or more. The list shows a part of the results.
# Test system: P. falciparum stage V gametocytes
# Parameters: BacTiter-Glo ATP luminescence viability of purified stage V gametocytes in 384-well plates, per cent inhibition versus DMSO
# Conditions: 48 h, 5 µM; inhibitor
row,Structure (SMILES),% Inhibition
1,O=C(Cn1c(SCc2cccc(F)c2F)cc(=O)c2ccccc21)N(CCn1ccnc1)Cc1ccc(-c2ccc(C(F)(F)F)cc2)cc1 [TCMDC-141468],91.6%
2,CC(C)CCN(Cc1cncn1Cc1cccc(Cl)c1)C(=O)c1cncc(-c2ccccc2)c1 [TCMDC-132465],21.61%
3,CC(C)CCN(Cc1cncn1Cc1ccccc1F)C(=O)c1cncc(-c2ccccc2)c1 [TCMDC-132470],20.84%
4,Cn1c(NCc2cc(F)cc3c2OCOC3)nc2cc(Nc3ccnc(Nc4cccc(CS(C)(=O)=O)c4)n3)ccc21 [TCMDC-134151],-2.358%
5,CNC(=O)Cc1ccc(C(=O)Nc2cccc(-c3cccc(-c4nc5ccc(C(F)(F)F)cc5[nH]4)c3)c2)cc1 [TCMDC-137074],50.29%
6,CC(=O)C1(c2ccccc2)CCN(CCC2(c3ccc(Cl)c(Cl)c3)CN(C(=O)C3CCCCC3)CCO2)CC1 (stereo not drawn) [TCMDC-135326],-73.48%
7,O=C(NCC1CCN(CCN2CCc3ccc4c(c3C2)OCO4)CC1)c1ccc(-c2ccc(C(F)(F)F)cc2)cc1 [TCMDC-138834],-19.42%
8,Cn1ccc2c3c(N)nc(N)nc3ccc21 [TCMDC-139863],5.526%
9,O=S(=O)(NCCN1CCCC1)c1ccc(-c2ccccc2CNC2Cc3ccccc3C2)cc1 [TCMDC-132210],61.07%
10,CN1CCN(CC(=O)Nc2cccc(-c3ccc(-c4nc5cc(F)ccc5[nH]4)s3)c2)CC1 [TCMDC-136986],9.75%
11,COc1ccc(CNCc2cccc(-c3cccc(-c4nc5ccc(F)cc5[nH]4)c3)c2)cc1 [TCMDC-132717],-45.78%
12,c1ccc2c(NCCCCCCNc3ccnc4ccccc34)ccnc2c1 [TCMDC-137913],91.15%
13,CN1CCC(N2CCN(Cc3ccc(-c4cccc(-c5nc6ccc(F)cc6[nH]5)c4)cc3)CC2)CC1 [TCMDC-133843],52.56%
14,O=C(Nc1cccc(Cl)c1)OC1CCCN2CCCCC12 (stereo not drawn) [TCMDC-132073],14.89%
15,CNC(=S)NN=C(C)c1ccccn1 [TCMDC-123475],90.46%
16,CCCCn1c(C)c(C(=O)OCC)c2cc(OC(C)=O)c(Br)cc21 [TCMDC-125582],-26.36%
17,O=C(CN1CCN(C(=O)c2ccco2)CC1)Nc1ccc(Br)cc1Cl [TCMDC-124619],-12.46%
18,Cc1cccc2[nH]c(-c3cccc(-c4cccc(NC(=O)Nc5ccccc5)c4)c3)nc12 [TCMDC-133152],-23.55%
19,O=C(Nc1ccc(-c2cncc(NCCCN3CCCC3)c2)cc1)c1ccccc1 [TCMDC-133799],7.133%
20,COc1ccc(NC(=O)CCNc2cc(C)nc(NCc3ccccc3C)n2)cc1 [TCMDC-134899],34.68%
21,CC1N=C(N)N=C(N)N1OCc1cccc2ccccc12 (stereo not drawn) [TCMDC-131595],37.89%
22,CC(=O)N(C)C1CCN(Cc2ccc(-c3cccc(-c4nc5ccc(F)cc5[nH]4)c3)cc2)C1 (stereo not drawn) [TCMDC-133885],25.2%

row,Structure (SMILES),% Inhibition
1,CCCCCCOc1ccccc1C(=O)NCCOc1ccc(Cl)cc1 [TCMDC-124012],-9.249%
2,CCCCCCN1CCC(NCc2cccc(-n3ccnc3)c2)CC1 [TCMDC-141664],11.65%
3,O=C(Nc1cccc(Cl)c1Cl)NC1CCN(Cc2cccc(O)c2)CC1 [TCMDC-136485],-12.42%
4,CC(C)(C)c1nn(-c2ccc(Cl)cc2)c2[nH]c(=O)c(CNC3CCCC3)cc12 [TCMDC-123909],44.22%
5,COc1ccc(C2CCN(CCCCNC(=O)c3ccc(NC(=O)c4ccc(Cl)cc4)cc3)C2)c(OC)c1 (stereo not drawn) [TCMDC-138281],10.37%
6,O=C(O[C@@H]1CN[C@H](C#Cc2cc3ncnc(Nc4ccc5c(cnn5Cc5cccc(F)c5)c4)c3s2)C1)N1CCCC1 [TCMDC-135355],-4.612%
7,N#Cc1cc(C(=O)c2cc(Br)ccc2O)cn(C2CCCCC2)c1=O [TCMDC-123629],-45.84%
8,CN(C)CCCNCc1cn(S(=O)(=O)c2ccccc2Cl)c2ccccc12 [TCMDC-136302],105.4%
9,COC(=O)c1sc2ccccc2c1NC(=O)c1ccc(C)c(C)c1 [TCMDC-125650],21.99%
10,OC(CNc1ccnc(Nc2ccc(Cl)cc2)n1)c1ccccc1C(F)(F)F (stereo not drawn) [TCMDC-136579],19.1%
11,Cc1ccc(CN=C(N)NC(=O)c2nc(Cl)c(NCc3ccc(Cl)cc3)nc2N)c(C)c1 [TCMDC-138938],26.05%
12,Cc1ccc(NC(=O)c2c(C)noc2-c2snnc2C)cc1 [TCMDC-125783],10.03%
13,COc1ccc(-c2cccc(CNC3CCN(C)CC3)c2)cc1S(=O)(=O)NCc1ccccc1 [TCMDC-132375],75.59%
14,COC(=O)c1cccc(CNCc2cccc(-c3ccc(-c4nc5cccc(C)c5[nH]4)s3)c2)c1.O=C(O)C(F)(F)F [TCMDC-132956],-38.48%
15,O=C(NC1CC1)c1cnc(N2CCC(Oc3ccc(Cl)cc3)CC2)c(Cl)c1 [TCMDC-134040],28.34%
16,CS(=O)(=O)c1cccc(-c2cnc(N)c3cc(-c4ccc5c(c4)OCO5)ccc23)c1 [TCMDC-134515],-1.728%
17,N#Cc1cccc(C(=O)Nc2cccc(-c3cccc(CN4CCNCC4)c3)c2)c1 [TCMDC-132660],26.75%
18,O=C(NCCN1CCOCC1)c1csc(C2CCCN(C(=O)c3ccc(O)c(-c4cc(Cl)cc(Cl)c4)c3)C2)n1 (stereo not drawn) [TCMDC-140155],11.07%
19,CCCCCCCn1c2c(c(=N)c3c1CCC3)CCCC2 [TCMDC-125606],41.76%
20,CC1CCN(c2nc(C(=O)NCCc3ccc(Cl)c(Cl)c3)c(C(C)C)s2)CC1 [TCMDC-134836],1.732%
21,O=C(/C=C/c1ccc(Cl)cc1)NCCCCCN1CCN(C(=O)C=Cc2ccc(Cl)c(Cl)c2)CC1 [TCMDC-135914],71.52%
22,CCNc1cc(C(=O)N[C@@H](Cc2ccccc2)[C@H](O)CNCCc2cc(OC)cc(OC)c2)cc(N2CCCCS2(=O)=O)c1 [TCMDC-134842],28.85%

row,Structure (SMILES),% Inhibition
1,Cc1ccc2c(c1)c(-c1ccccc1)c(-c1ccccc1)n2CC(O)CN1CCN(CC=Cc2ccccc2)CC1 (stereo not drawn) [TCMDC-123998],27.39%
2,N#Cc1cccc(C(=O)Nc2cccc(-c3ccc(CN4CCCC4)cc3)c2)c1 [TCMDC-132650],24.3%
3,COc1cccc(-c2[nH]c3ccccc3c2CN2CCC(c3c(C)cccc3C)CC2)c1 [TCMDC-141630],29.07%
4,Cc1cccc2nc(-c3ccc(-c4ccc(C(=O)NCCc5cn(C)cn5)cc4)s3)[nH]c12 [TCMDC-132499],-4.132%
5,COc1ccc2ncc(F)c(NC(=O)C3CCC(NCc4cc5cc(F)cc(F)c5[nH]4)CC3)c2n1 (stereo not drawn) [TCMDC-136455],25.24%
6,Cc1ccc(-n2cc(CNCCCn3ccnc3)c(-c3cccc(C)c3)n2)cc1 [TCMDC-124630],80.81%
7,Clc1ccc(CNc2nc(NCCc3cnc[nH]3)nc(N3CCCC4CCCCC43)n2)cc1 (stereo not drawn) [TCMDC-139743],10.44%
8,O=C(NC1CCC(N2CCC(c3nc4ccccc4s3)CC2)CC1)c1cc2ccccc2[nH]1 (stereo not drawn) [TCMDC-132780],-77.63%
9,Cn1cc(CN2CCCC(COC(c3ccc(F)cc3)c3ccc(F)cc3)C2)cn1 (stereo not drawn) [TCMDC-136043],-3.69%
10,CN(C)CCCOc1ccc(CCNCc2cccc(Oc3ccc(Cl)cc3)c2)cc1 [TCMDC-140092],79.59%
11,Cc1cccc(CN2CCCC3(CCN(Cc4ccccc4O)C3)C2)c1 (stereo not drawn) [TCMDC-124654],29.07%
12,Cc1cccc2nc(-c3ccc(-c4ccc(NC(=O)C(C)CN(C)C)cc4)s3)[nH]c12 (stereo not drawn) [TCMDC-137115],20.93%
13,O=C(Nc1ccc(-c2cccc(-c3nc4ccc(C(F)(F)F)cc4[nH]3)c2)cc1)Nc1ccc(Cl)c(Cl)c1 [TCMDC-133278],-24.62%
14,Cc1cccc(C(=O)Nc2ccc(N3CCCN(Cc4cccc(O)c4)CC3)cc2)c1 [TCMDC-134958],-89.08%
15,CCOc1ccc(Br)cc1/C=C/C(=O)Nc1ccc2c(c1)CCCN(C)C2 [TCMDC-134049],5.79%
16,O=[N+]([O-])c1cccc(C(Nc2ccccn2)c2ccc3cccnc3c2O)c1 (stereo not drawn) [TCMDC-125725],107%
17,Cc1noc(C)c1S(=O)(=O)N(C)Cc1ccc(-c2ccc(Cl)cc2)o1 [TCMDC-125303],-57.93%
18,Cc1cc(CN2CC[C@H](NC(=O)c3ccc(Cl)c(Cl)c3)C2)ccc1OCCN1CCNCC1 [TCMDC-140280],58.57%
19,O=C(Nc1ccc(Cl)cc1)Nc1cccc(-c2cccc(-c3nc4ccc(C(F)(F)F)cc4[nH]3)c2)c1 [TCMDC-133180],-47.4%
20,CCN1CCN(c2ccc(NC(=O)c3cc4c(C)nn(-c5ccccc5)c4s3)cc2C)CC1 [TCMDC-125105],8.854%
21,O=C(NCC(c1ccc(C(F)(F)F)cc1)N1CCCC1)c1cc(-c2ccncc2)c(-c2cccc(O)c2)o1 (stereo not drawn) [TCMDC-135665],33.87%
22,CN1CCCN(Cc2ccc(-c3cccc(NC(=O)c4cccc(F)c4)c3)cc2)CC1 [TCMDC-132646],-5.89%

# From publication PMC4552634, “A New Set of Chemical Starting Points with Plasmodium falciparum Transmission-Blocking Potential for Antimalarial Drug Discovery” (PLoS ONE, 2015)
